Key:
Experiment in all cases: DAPPL (digital affinity profiling via proximity ligation, sequencing); 10 mM Tris-HCl pH 7.5, 50 mM NaCl, 1 mM DTT, 4% glycerol, room temperature, 30 min; GST-TFs on glutathione beads, 16-mer random dsDNA library, 0.1% formaldehyde crosslink after washing; high values mean tight binding
Conditions in all cases: protein: recombinant; tags: N-terminal GST; dsDNA, one strand shown
[1] = target: ELF4 (Homo sapiens, UniProt Q99607 1-663)
Method in brief: (§1)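 Human transcription factors were made in yeast as GST fusions, captured on glutathione beads and barcoded with DNA. With a tag-only sample included, the pool was incubated with 200 nmole of a random double-stranded 16-mer DNA library in Tris/NaCl/DTT/glycerol buffer at room temperature for 30 min, then crosslinked with 0.1% formaldehyde after washing, ligated by proximity, amplified and sequenced. For binding signal, each hexamer's read frequency for a factor is divided by its frequency for the tag-only sample.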

[2] = target: T1, ETV2 (Homo sapiens, UniProt O00321 1-342)
T1 sequence: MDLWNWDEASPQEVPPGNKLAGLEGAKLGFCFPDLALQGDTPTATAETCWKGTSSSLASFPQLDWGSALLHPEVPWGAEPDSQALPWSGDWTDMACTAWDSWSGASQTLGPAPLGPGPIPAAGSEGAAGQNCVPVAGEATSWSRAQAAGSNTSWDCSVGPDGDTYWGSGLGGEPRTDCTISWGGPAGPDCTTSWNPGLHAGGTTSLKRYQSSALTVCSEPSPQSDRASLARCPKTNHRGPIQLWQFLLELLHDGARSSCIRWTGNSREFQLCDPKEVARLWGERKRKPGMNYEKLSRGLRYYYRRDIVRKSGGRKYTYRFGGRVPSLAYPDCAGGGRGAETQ
Method in brief: as §1

[3] = target: T2, ELF3 (Homo sapiens, UniProt P78545 1-371)
T2 sequence: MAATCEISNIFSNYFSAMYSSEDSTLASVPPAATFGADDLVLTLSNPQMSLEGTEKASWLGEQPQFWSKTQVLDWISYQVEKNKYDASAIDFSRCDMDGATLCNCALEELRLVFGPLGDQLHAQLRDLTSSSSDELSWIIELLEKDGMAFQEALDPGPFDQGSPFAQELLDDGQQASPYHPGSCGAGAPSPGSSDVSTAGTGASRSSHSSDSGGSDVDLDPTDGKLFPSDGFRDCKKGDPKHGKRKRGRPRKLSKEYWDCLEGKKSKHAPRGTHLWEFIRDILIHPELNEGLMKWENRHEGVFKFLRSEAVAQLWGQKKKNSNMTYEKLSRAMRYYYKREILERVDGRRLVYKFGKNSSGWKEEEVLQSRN
Method in brief: as §1

[4] = target: T3, ERF (Homo sapiens, UniProt P50548 1-548)
T3 sequence: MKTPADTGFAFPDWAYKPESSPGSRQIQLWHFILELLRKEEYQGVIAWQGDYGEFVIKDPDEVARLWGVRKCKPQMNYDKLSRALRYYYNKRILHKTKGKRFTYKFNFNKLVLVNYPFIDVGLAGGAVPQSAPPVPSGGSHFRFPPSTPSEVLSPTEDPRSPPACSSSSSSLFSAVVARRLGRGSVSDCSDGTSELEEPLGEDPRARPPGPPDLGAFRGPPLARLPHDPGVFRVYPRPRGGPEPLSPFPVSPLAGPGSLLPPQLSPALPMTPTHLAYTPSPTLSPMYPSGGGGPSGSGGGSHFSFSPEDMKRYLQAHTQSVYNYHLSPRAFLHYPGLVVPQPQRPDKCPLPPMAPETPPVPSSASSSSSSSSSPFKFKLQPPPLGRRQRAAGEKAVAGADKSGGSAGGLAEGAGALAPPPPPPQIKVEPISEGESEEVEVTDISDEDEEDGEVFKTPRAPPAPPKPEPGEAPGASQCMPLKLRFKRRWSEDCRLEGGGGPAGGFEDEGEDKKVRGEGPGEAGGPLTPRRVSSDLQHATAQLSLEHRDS
Method in brief: as §1

[5] = target: T4, ETV3L (Homo sapiens, UniProt Q6ZN32 1-361)
T4 sequence: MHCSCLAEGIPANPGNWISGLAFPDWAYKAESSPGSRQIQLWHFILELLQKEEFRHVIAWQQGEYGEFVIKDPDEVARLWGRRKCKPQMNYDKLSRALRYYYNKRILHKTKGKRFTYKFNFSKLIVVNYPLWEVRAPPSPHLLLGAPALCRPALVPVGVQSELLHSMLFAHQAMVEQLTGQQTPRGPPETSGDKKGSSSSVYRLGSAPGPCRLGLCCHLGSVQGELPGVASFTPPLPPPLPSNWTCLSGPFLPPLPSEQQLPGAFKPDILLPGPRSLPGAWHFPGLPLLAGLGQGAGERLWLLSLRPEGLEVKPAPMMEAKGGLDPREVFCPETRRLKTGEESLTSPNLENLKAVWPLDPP
Method in brief: as §1

[6] = target: T5, ETS2 (Homo sapiens, UniProt P15036 1-469)
T5 sequence: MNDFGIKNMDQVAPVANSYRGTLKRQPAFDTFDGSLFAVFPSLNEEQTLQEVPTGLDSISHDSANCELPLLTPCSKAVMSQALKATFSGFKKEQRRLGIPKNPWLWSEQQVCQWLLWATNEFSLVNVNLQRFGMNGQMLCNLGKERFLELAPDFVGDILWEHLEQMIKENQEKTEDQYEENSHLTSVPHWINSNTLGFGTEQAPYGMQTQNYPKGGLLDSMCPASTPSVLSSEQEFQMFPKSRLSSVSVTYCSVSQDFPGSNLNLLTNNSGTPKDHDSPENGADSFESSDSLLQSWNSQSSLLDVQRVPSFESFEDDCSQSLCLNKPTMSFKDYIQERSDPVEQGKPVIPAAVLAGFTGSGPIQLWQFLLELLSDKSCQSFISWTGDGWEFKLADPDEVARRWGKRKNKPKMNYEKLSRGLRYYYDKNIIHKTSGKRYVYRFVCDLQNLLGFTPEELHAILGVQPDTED
Method in brief: as §1

[7] = target: T6, SPDEF (Homo sapiens, UniProt O95238 1-335)
T6 sequence: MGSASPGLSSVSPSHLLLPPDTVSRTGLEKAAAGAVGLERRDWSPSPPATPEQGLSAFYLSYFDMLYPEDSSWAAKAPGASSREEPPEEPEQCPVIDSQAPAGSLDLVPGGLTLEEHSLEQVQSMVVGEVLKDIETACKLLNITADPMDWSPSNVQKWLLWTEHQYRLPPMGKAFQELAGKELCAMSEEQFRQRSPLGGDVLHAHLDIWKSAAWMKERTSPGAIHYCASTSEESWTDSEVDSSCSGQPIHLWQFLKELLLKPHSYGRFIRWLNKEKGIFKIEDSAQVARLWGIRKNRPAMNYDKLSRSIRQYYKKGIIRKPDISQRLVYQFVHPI
Method in brief: as §1

[8] = target: T7, ETV7 (Homo sapiens, UniProt Q9Y603 1-341)
T7 sequence: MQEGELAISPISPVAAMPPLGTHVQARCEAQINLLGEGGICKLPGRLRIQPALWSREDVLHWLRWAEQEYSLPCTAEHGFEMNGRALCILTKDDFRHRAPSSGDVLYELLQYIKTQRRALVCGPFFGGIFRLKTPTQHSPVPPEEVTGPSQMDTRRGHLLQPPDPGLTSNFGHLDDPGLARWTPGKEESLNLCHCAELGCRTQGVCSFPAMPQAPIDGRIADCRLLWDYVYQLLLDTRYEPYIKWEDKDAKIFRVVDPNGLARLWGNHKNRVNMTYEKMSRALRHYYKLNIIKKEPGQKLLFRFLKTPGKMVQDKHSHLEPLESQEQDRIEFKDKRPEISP
Method in brief: as §1

[9] = target: T8, ELF5 (Homo sapiens, UniProt Q9UKW6-2 1-255)
T8 sequence: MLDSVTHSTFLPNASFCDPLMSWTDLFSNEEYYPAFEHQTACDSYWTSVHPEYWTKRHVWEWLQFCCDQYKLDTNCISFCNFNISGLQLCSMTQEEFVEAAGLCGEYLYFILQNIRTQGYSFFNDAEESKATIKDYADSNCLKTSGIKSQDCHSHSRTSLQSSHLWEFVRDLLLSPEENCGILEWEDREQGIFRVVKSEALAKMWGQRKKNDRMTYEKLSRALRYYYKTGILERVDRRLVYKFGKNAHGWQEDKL
Method in brief: as §1

[10] = target: ETV6 (Homo sapiens, UniProt P41212 1-452)
Method in brief: as §1

[11] = target: T9, GABPA (Homo sapiens, UniProt Q06546 1-454)
T9 sequence: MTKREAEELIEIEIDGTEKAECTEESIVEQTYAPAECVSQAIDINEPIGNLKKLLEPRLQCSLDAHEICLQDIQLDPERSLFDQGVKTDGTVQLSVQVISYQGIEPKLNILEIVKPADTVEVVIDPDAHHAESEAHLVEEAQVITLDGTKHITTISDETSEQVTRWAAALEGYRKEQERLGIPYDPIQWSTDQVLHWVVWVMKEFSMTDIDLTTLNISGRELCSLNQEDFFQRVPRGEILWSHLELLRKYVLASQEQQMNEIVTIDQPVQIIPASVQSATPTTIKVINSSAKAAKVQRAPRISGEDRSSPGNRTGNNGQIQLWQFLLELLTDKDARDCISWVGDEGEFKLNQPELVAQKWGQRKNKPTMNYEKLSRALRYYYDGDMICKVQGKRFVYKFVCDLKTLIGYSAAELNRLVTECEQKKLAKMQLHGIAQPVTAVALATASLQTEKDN
Method in brief: as §1

[12] = target: T10, EHF (Homo sapiens, UniProt Q9NZC4 1-300)
T10 sequence: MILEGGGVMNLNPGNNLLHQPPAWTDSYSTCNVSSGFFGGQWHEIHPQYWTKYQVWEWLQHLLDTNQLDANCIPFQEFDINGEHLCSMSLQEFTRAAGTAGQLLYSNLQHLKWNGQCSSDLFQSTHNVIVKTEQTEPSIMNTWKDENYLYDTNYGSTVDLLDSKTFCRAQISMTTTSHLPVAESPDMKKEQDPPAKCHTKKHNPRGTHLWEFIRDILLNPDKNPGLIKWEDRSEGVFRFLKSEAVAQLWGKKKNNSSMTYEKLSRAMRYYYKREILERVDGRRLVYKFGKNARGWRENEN
Method in brief: as §1

[13] = target: T11, ELK3 (Homo sapiens, UniProt P41970 1-407)
T11 sequence: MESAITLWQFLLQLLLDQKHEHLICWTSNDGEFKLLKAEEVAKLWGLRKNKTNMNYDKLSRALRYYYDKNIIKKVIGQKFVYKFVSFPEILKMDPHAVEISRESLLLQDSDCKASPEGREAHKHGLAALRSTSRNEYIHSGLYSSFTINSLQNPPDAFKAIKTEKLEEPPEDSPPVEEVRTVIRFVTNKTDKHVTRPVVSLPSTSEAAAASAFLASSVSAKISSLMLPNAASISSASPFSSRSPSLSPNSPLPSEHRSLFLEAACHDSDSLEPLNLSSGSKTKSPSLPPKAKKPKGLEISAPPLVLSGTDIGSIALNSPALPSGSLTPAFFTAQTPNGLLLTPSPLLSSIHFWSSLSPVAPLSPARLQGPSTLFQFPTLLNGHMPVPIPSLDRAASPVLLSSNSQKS
Method in brief: as §1

Sequence of ELF4 (Q99607 whole entry, the tested form may be a part): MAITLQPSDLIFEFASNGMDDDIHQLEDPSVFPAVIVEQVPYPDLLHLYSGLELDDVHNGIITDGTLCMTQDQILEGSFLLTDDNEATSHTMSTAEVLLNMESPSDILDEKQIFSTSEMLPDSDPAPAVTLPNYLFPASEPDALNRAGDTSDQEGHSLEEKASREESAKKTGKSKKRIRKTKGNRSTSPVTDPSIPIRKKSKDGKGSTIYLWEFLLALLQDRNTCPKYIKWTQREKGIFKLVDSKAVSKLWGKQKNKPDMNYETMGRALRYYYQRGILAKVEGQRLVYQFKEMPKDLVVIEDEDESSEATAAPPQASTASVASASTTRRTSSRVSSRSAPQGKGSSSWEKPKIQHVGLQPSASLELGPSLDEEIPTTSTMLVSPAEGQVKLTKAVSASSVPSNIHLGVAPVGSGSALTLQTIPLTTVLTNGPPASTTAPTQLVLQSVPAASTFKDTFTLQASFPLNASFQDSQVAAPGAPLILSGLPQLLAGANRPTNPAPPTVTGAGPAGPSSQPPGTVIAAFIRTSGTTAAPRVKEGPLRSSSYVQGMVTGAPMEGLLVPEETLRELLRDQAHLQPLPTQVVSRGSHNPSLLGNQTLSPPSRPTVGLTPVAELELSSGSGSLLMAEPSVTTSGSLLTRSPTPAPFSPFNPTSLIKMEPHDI
Sequence of ETV6 (P41212 whole entry): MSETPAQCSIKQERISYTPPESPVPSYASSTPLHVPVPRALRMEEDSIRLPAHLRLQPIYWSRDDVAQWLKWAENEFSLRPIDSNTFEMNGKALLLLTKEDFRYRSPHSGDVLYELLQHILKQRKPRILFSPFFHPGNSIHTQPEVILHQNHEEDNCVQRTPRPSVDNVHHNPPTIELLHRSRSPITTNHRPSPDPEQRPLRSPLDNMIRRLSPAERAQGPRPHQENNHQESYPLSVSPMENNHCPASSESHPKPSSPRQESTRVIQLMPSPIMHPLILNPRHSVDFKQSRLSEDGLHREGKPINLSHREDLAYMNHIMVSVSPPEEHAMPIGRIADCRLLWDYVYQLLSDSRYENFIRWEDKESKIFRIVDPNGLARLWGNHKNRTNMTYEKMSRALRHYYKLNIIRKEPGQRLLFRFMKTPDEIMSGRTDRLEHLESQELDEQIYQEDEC

Row | Sequence | binding signal [1] | binding signal [2] | binding signal [3] | binding signal [4] | binding signal [5] | binding signal [6] | binding signal [7] | binding signal [8] | binding signal [9] | binding signal [10] | binding signal [11] | binding signal [12] | binding signal [13]
1 | GAATGC | 1.05 fold enrichment (6-mer frequency, TF over GST control) | 1.04 fold enrichment (6-mer frequency, TF over GST control) | 1.06 fold enrichment (6-mer frequency, TF over GST control) | 1.04 fold enrichment (6-mer frequency, TF over GST control) | 1.01 fold enrichment (6-mer frequency, TF over GST control) | 1.05 fold enrichment (6-mer frequency, TF over GST control) | 1.04 fold enrichment (6-mer frequency, TF over GST control) | 1.03 fold enrichment (6-mer frequency, TF over GST control) | 1.07 fold enrichment (6-mer frequency, TF over GST control) | 1.01 fold enrichment (6-mer frequency, TF over GST control) | – | – | –
2 | GCATAC | 1.01 fold enrichment (6-mer frequency, TF over GST control) | – | – | – | – | – | – | 1 fold enrichment (6-mer frequency, TF over GST control) | – | – | 1.01 fold enrichment (6-mer frequency, TF over GST control) | 1.01 fold enrichment (6-mer frequency, TF over GST control) | 1.05 fold enrichment (6-mer frequency, TF over GST control)
